Where “and” joins values, the source holds several entries; their conditions need not be identical. Equal entries are not always repeated. Results filed as inconclusive are left out. Calls come from the whole dose curve; as a rule, active = well fitted activation curve with a large enough effect in the signal ratio, with a control signal flat (not every such curve was filed as active); inconclusive = small, poorly fitted or top-dose-only effect, or effect the other way, or a change in a side signal; inactive = flat fitted curve, though single readings scatter; the % refers to the signal ratio.
Experiment: qHTS Assay for Identification of Small Molecule Agonists for Hypoxia Response Element Signaling Pathway (AID 914); note: % of control where 0% means no effect
Settings: ME-180 (cervical carcinoma) HRE-bla reporter, beta-lactamase ratio, CoCl2, 17 h; hits give high values
Procedure, shortened: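 HRE-bla ME-180 cells, overnight plating in Opti-MEM with 0.5% dialyzed FBS; cpd titration + EC50 CoCl2, 17 h, 37 degrees Celsius; CCF4 2.5 h RT; 460/530 nm ratio; AC50.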

activation, inactive:
CSCC[C@@H]1NC(=O)C/C=C\[C@@H](C)COC(=O)[C@@H](C)COC1=O -8.61%
O=C(N/N=C1/C[C@@H](O)[C@@H](O)[C@@H]2[C@@H]3C(=O)N(c4cccc(Oc5ccccc5)c4)C(=O)[C@H]3CC[C@H]12)OCc1ccccc1 9.49%
CC(C)[C@H](NC(=O)OC(C)(C)C)[C@@H](O)CC(=O)C(C)(C)C 3.44%
CCN1C(=O)[C@H]2[C@H]3[C@H](O)[C@H](O)C/C(=N/OCc4ccccc4)[C@H]3CC[C@@H]2C1=O 7.18%
CC(C)=CCC/C(C)=C/CO/N=C1/C[C@@H](O)[C@@H](O)[C@@H]2[C@@H]3C(=O)N(c4cccc(Oc5ccccc5)c4)C(=O)[C@H]3CC[C@H]12 7.14%
COC(=O)C(C(=O)OC)[C@@H]1CCCC(=O)C1 -2.41%
CCN1C(=O)[C@H]2[C@@H]3[C@H](O)[C@H](O)CC(=O)[C@H]3CC[C@H]2C1=O -3.64% and -8.67%
CC(C)=CCC/C(C)=C/CO/N=C1/C[C@@H](O)[C@@H](O)[C@@H]2[C@@H]3C(=O)N(c4cccc(Oc5ccccc5)c4)C(=O)[C@H]3CC[C@@H]12 6.84%
C/C(CCN1CCCc2nc(C)c(C)cc21)=N\O[C@@H](C)c1cn([C@@H]2COC[C@@H]2O)nn1 8.15%
CCN1C(=O)[C@H]2[C@H]3[C@H](O)[C@H](O)C/C(=N/OCc4ccccc4)[C@@H]3CC[C@@H]2C1=O -12.3%
c1ccc([C@H]2NCCc3c2[nH]c2ccccc32)cc1 -22.5%
CC(C)CO/N=C1/C[C@@H](O)[C@@H](O)[C@@H]2[C@@H]3C(=O)N(C4CCCCC4)C(=O)[C@H]3CC[C@H]12 -3.43%
CC(C)[C@@H](OCc1ccccc1)[C@H](C)/C=N\OC[C@@H](O)[C@@H]1O[C@@H]2OC(C)(C)O[C@@H]2[C@H]1O 7%
CO[C@H]1COC(=O)[C@H](C)COC(=O)[C@H](C)NC(=O)C/C=C\[C@H]1C 5.98%
COc1ccc(COC(=O)N/N=C2/C[C@@H](O)[C@@H](O)[C@@H]3[C@@H]4C(=O)N(Cc5ccc6c(c5)OCO6)C(=O)[C@H]4CC[C@H]23)cc1 -9.34%

— PubChem BioAssay (NCATS)
